CHX counter – affects cycloheximide protein synthesis inhibition readout, counter-screen; cell reporter, cycloheximide protein synthesis inhibition counterscreen; max response, %; 12% of 300,000 active; AID 2314; in the data active means max response mostly above about 13%, no sharp cut-off; inactive means mostly below about 14%; further: read at 38.3 µM for the half of the compounds with a filed dose; 0% is about no effect
Shiga toxin inh – inhibitors of Shiga toxin in Vero cells; Vero cells, Shiga toxin protein synthesis inhibition reporter; inhibition, % at 38.7 µM; 9.2% of 290,000 active; AID 2315; in the data active means inhibition mostly above about 28%, no sharp cut-off; inactive means mostly below about 43%; further: 0% is about no effect
Pf growth 96h – P. falciparum growth inhibition at 96 hours | P. falciparum luciferase reporter growth, 96 h | Potency, µM (titrated, usually from 28.7 µM), for the others: at the top dose activity change, negative = inhibition, usual class: inhibitors | 6.9% of 320,000 active | AID 504834; further: potency means the concentration at half of the fitted maximal effect; on the % scale 0 is the no-effect control and ±100 the full control effect
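P. falciparum expressing integrated firefly luciferase, in erythrocytes at 2% hematocrit, 0.05% parasitemia, incubated with compounds 96 h at 37 C, 5% CO2. Growth inhibition read as loss of luminescence; two-generation exposure targets delayed-death apicoplast inhibitors.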
Pf growth 48h – P. falciparum growth inhibition at 48 hours (one generation). P. falciparum luciferase growth in erythrocytes, 48 h. Potency, µM (doses to about 28.7 µM), inactives show at the top dose activity change, negative = inhibition, most hits filed as inhibitors. 5.9% of 310,000 active. AID 504832; further: potency means the concentration at half of the fitted maximal effect; on the % scale 0 is the no-effect control and ±100 the full control effect
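Luciferase-expressing P. falciparum in infected erythrocytes (2% hematocrit, 0.1% parasitemia final) in RPMI 1640/0.5% Albumax were exposed to compound for 48 hours at 37 C, 5% CO2; growth read as luminescence.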
* = called active by the depositor; i = inactive; ? = inconclusive; . = no result shown. Hits are enriched below; roughly 21% of the tested compounds scored in any of these assays. Unless noted, the call rests on the fitted dose curve; in most records, active means well fitted inhibition curve with a large enough effect; inconclusive means small, poorly fitted or top-dose-only effect, or another doubt; inactive means no such curve, though single readings can be large or run the other way.

SMILES	CHX counter	Shiga toxin inh	Pf growth 96h	Pf growth 48h
CCCN1CCC(=O)N(CCSc2ccc(Br)cc2)CC1	35.2*	56.0*	.	.
COc1ccc(OC)c(NC(=O)C(C)N2c3cccc4cccc(c34)S2(=O)=O)c1 (stereo unspecified)	-1.9	-7.3	-25.4%	-14.8%
CCC(=O)Nc1nonc1-c1nc2ccccc2n1Cc1cccc2ccccc12	8.1	1.2	5.22µM*	?
Nc1ccc(-c2cc3ccccc3oc2=O)cc1	-6.2	-13.9	?	?
O=C(Nc1nc(-c2cccc(Br)c2)cs1)Oc1ccccc1	21.6	28.7	127.7%	111.4%
COc1ccc(NC(C)=[N+](C)CCNS(=O)(=O)c2ccc(Cl)cc2)cc1	4.8	-9.0	0.2%	46.8%
O=C(CSc1nnnn1C1CCCCC1)NCc1cccs1	3.6	7.2	33.3%	34.6%
COc1ccccc1OCCSc1nc2ccccc2n1CC(O)CO (stereo unspecified)	12.9*	25.1	280.6%	-4.5%
COc1ccc(C(CNC(=O)c2ccc(-c3nc4ccccc4s3)o2)N2CCCC2)cc1 (stereo unspecified)	.	.	10.4µM*	7.38µM*
O=C1C2=C(C(=O)c3ccccc31)C1O[C@](CCCCN3C(=O)c4ccccc4C3=O)(Cc3ccccc31)O2	-2.6	i	?	?
CCCn1nnc(NC(=O)/C=C/c2ccccc2)n1	16.7*	51.9	14.7%	0.0%
O=C(Nc1ccc2oc(-c3cccnc3)nc2c1)c1cccnc1	-2.3	33.6	?	-3.5%
O=C(Nc1c(Cl)cc(Cl)cc1C(=O)NCCN1CCOCC1)c1ccc(Cl)cc1Cl	-5.5	16.7	?	-12.1%
Cc1c(CCO)c(=O)n(-c2ccccc2)n1S(=O)(=O)c1ccc(Cl)cc1	-2.3	-13.3	.	1.3%
O=C(NCc1ccc2c(c1)OCO2)C1CCCN1C(=O)Nc1ccccc1 (stereo unspecified)	-1.8	-1.7	10.8%	17.3%
Cc1c2c(c(C)n1C)C(C(=O)NC1CCCCC1)N(Cc1ccccc1)C2=O (stereo unspecified)	4.1	-2.7	?	-15.5%
Cc1ccc(NC(=O)[C@@H](CC(C)C)NC(=O)[C@@H]2Cc3ccccc3CN2)cc1	27.9	61.4*	2.4%	1.3%
O=C(CCC(=O)N1CCN(c2ccc(O)cc2)CC1)c1ccc(Br)cc1	-1.4	-4.6	9.28µM*	25.3%
COC(=O)c1ccc(NC(=O)c2ccc(CN3CCOCC3)cc2)cc1	1.0	-3.5	.	?
COc1ccc(-c2cnnc(N/N=C/c3ccc(O)c(O)c3)n2)cc1	30.4*	31.5	63.1%	1.65µM*
COC(=O)c1cccc(NC(=O)CCc2c(C)noc2C)c1	.	.	-4.9%	-1.4%
COc1cc(OC)c(C(=O)OCC(=O)NC2CCCC2)cc1OC	12.0	-11.4	25.4%	-6.9%
COc1ccc(OC)c(Nc2nc(-c3sc(C)nc3C)cs2)c1	11.0	48.7	-17.2%	14.7µM*
CCOC(=O)N1CCC(=NNS(=O)(=O)c2cccc([N+](=O)[O-])c2)CC1	10.7	11.4	.	6.8%
COc1ccc(-c2csc(CCn3nc(C)cc3C)n2)cc1	20.5*	24.4	29.2%	0.0%
SMILES	CHX counter	Shiga toxin inh	Pf growth 96h	Pf growth 48h
CCOc1cc(/C=N/NC(=O)C2CCCC2)ccc1OC(C)C	-4.1	-22.6	8.8%	-13.9%
COCCNC(=O)Cn1cnc2c(cnn2-c2ccc(C)cc2)c1=O	-2.8	-1.9	?	-0.9%
CCN(CC)S(=O)(=O)c1cccc(-c2n[nH]c(=S)n2Cc2ccccc2)c1	-1.1	-4.4	?	-24.3%
CCC(C(=O)N1CCCCCC1)n1nc(C)n2c(cc3occc32)c1=O (stereo unspecified)	4.7	-8.8	0.7%	13.8%
COc1cc(CC(=O)OCC2=C[C@H]3[C@@H]4C(C)(C)[C@]4(OC(C)=O)[C@H](OC(=O)Cc4ccccc4)[C@@H](C)[C@]3(O)[C@@H]3C=C(C)C(=O)[C@@]3(O)C2)ccc1O	19.2	34.6	.	.
CC(=O)c1cc(-c2ccc(F)cc2)n(CCC(=O)Nc2cccnc2)c1C	3.1	9.1	17.1%	9.28µM*
CC(C)OC(=O)CC(=O)CSc1nc2c(cc1C#N)CCC2	14.2	24.5	26.5%	0.8%
CCOc1ccc(NC(=O)CN(c2ccc(OC)cc2)S(=O)(=O)c2cccs2)cc1	.	.	-10.2%	-5.6%
Cc1ccc(Nc2cc(C(=O)NCCCN3CCOCC3)c3ccccc3n2)cc1C	38.4*	40.1*	-12.1%	0.0%
CCN(CC)CCCCCC(=O)Nc1ccccc1C(=O)Nc1ccccc1	0.4	-4.0	10.4µM*	10.1%
c1cc2c(cc1-n1cnnn1)OCO2	-0.7	44.6	51.3%	0.0%
O=C(Nc1ccc(F)cc1)c1ccc(Cn2cnnn2)cc1	15.9*	31.9	34.3%	8.7%
N#CCC(=O)N1CCn2c1nc1ccccc12	1.2	-4.1	15.3%	-0.8%
Cc1ccc(CSc2nnc(NC(=O)C3=COCCO3)s2)cc1	.	.	32.4%	68.7%
O=C(NCC1CCCO1)c1ccc(COc2ccccc2)cc1 (stereo unspecified)	-1.3	-18.9	?	-0.7%
CCN=c1scc(-c2ccccc2)n1/N=C/c1ccccn1	41.2*	78.0*	-57.6%	28.0%
COc1ccc(N2CSC3=C(C#N)C(c4cccs4)CC(=O)N3C2)cc1 (stereo unspecified)	18.1*	46.5	-0.9%	-27.4%
Cc1ccc(NC(=S)Nc2ccc(Br)cc2)cc1	23.4	17.4	?	32.7%
CCOC(=O)C1CCN(C(=O)CCCOc2ccccc2)CC1	36.2*	63.8*	.	123.2%
Cc1[nH]n(C(N)=S)c(=O)c1N=Nc1cc(-c2ccc(Br)cc2)[nH]n1	34.6*	57.9	-10.2%	9.1%
COc1ccc(CNC(=O)c2sccc2C)cc1	14.7*	21.7	9.9%	9.0%
O=S(=O)(c1ccc(N2CCOCC2)nc1)N(Cc1ccccn1)Cc1ccccn1	-1.4	1.7	6.9%	17.4%
CC(=O)C1=NN(c2ccccc2)C(c2cccs2)N1c1ccccc1 (stereo unspecified)	-4.6	-6.7	4.65µM*	.
COc1ccccc1CNC(=O)C(=O)Nc1ccc(C(=O)N2CCC(C)CC2)cc1	-1.5	3.8	?	?
Cc1ccc(C(=O)N2CCN(c3ccccn3)CC2)cc1Cl	-4.6	-3.4	0.0%	-23.5%
SMILES	CHX counter	Shiga toxin inh	Pf growth 96h	Pf growth 48h
CN(C)c1nc(Nc2ccccc2)nc(N(C)C)n1	2.9	14.2	0.0%	30.8%
COc1ccccc1C/C(N)=N/OC(=O)/C=C/c1ccccc1	21.9*	52.7*	?	?
COC(=O)CCC(=O)OC1(C)C(=O)C=C2C=C(C3CC3)N(CCCOC(C)C)C=C2C1=O (stereo unspecified)	-3.5	-1.8	1.85µM*	10.4µM*
CC(=O)N1c2ccc(S(=O)(=O)NCC3CCC(C(=O)N(C)Cc4ccccc4)CC3)cc2CC1C (stereo unspecified)	1.2	1.6	?	13.1µM*
Cc1cc(-c2nnc(CCC(=O)NCCc3ccccc3F)o2)no1	8.3	20.5	-12.9%	20.3%
COc1cccc(/C=C/C(=O)NCc2ccc(S(N)(=O)=O)cc2)c1	6.4	10.2	53.5%	39.9%
Cn1c(=O)cc(SCC(=O)Nc2ccc3c(c2)OCO3)c2ccccc21	-5.6	-17.0	2.94µM*	30.7%
CC(/C=C/c1ccccc1F)=N\NC(=O)c1ccc(Cl)cc1	13.7*	28.6	?	0.0%
Cc1nn2c(c1-c1ccc(Cl)cc1)N=C(c1ccco1)CC2c1ccccc1 (stereo unspecified)	7.8	16.3	16.5µM*	?

Screens as filed in PubChem BioAssay.
